Compounds without any hit were thinned out: in the full panel of roughly 83,000, 20% have a hit.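 Step 1: grow cells in 96-well plates. Step 2: add test compound at a single concentration. Step 3: incubate 48 h. Step 4: record percent growth.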 A number with no mark means an inactive call. The source made the active and inactive calls. The calls were made as follows: active = growth percent below 10; inactive = the rest.

For one experiment, the system named is OVCAR-3 ovarian. Put plainly: NCI-60 one-dose screen, 48 h (100 = growth as untreated, 0 = no growth, -100 = all killed). The settings on record: 10 µM unless noted.
Regarding `Nc1nc(N)c2c(n1)NC1(C=C(O)c3ccccc31)C1=C(N2)c2ccccc2C1=O` (stereo not drawn), the growth was 113%.

Turning to `COc1ccc(CCN2C(=O)/C(=C/c3ccc(C4Oc5ccccc5C5CC(c6cccc(OC)c6)=NN54)cc3)SC2=S)cc1` (stereo not drawn), the growth was 102%.

As for `O=C(Nc1ccc(N2CCNCC2)cc1)c1[nH]ncc1Nc1cc(Oc2ccccc2)ncn1`, the growth was 6.24% (active).

In the case of `O=C(CCc1nnc2sc(Cc3ccccc3Cl)nn12)c1nc2ncccc2[nH]1`, the growth was 96.9%.

Turning to `O=NN(Cc1cccnc1)C(=O)NC1CCCCC1`, the growth is 114%.

In the case of `CN(C)/C=C1\SC(=Nc2ccc(Cl)cc2)NC1=O`, the growth was 107%.

Take `CCOC(=O)c1cc2c(n1Cc1ccccc1)-c1oncc1CCC2`: the growth was 76.6%.

`O=C(c1ccccc1)N(C(=S)NCCc1ccc(Cl)cc1)c1ccccc1`: the growth is 98%.

With `COc1cccc(/C=C/C(=O)c2c(C)nc3ccccc3c2/C=C/c2ccccc2)c1OC`, the growth is 2.68% (active).

Consider `CCOC(=O)c1cc2c(n1Cc1cccc(OC)c1)-c1oncc1CCC2`, for which the growth was -8.41% (active).

Regarding `COc1ccc(OC)c(NC(=O)/C(C#N)=C/c2ccco2)c1`, the growth was 110%.

As to `CCc1ccc(CNCC(O)c2ccccc2)cc1` (stereo not drawn), the growth was 71.4%.

On to `CC/C=C\C[C@H](O)C/C=C1/C(=O)C=C[C@@H]1C/C=C\CCCC(=O)OCCS(=O)(=O)c1ccccc1`, for which the growth is 20.7%.

`O=C1c2cc(Br)ccc2Oc2cc([N+](=O)[O-])ccc2N1c1ccc(I)cc1F`: the growth is 109%.

Consider `COc1ccc(/C=C/C(=O)c2c(C)nc3ccccc3c2/C=C/c2ccccc2)cc1O`, for which the growth is 13.6%.

Turning to `COc1ccc(-c2nc(N3CCN(C(=O)C4CCCCC4)CC3)c3c4c(sc3n2)CCCC4)cc1`, the growth is -38.3% (active).

With `O=c1oc2ccc(F)cc2c(=O)n1-c1ccc(Cl)cc1F`, the growth was 8.61% (active).

With `COc1cc(C(=O)Nc2ccc(-c3nc4ccccc4[nH]3)cc2)cc(OC)c1OC`, the growth is 9.3% (active).

As to `O=c1oc2ccc(Cl)cc2c(=O)n1-c1ccc(I)cc1F`, the growth was 6.61% (active).

In the case of `CCC1=C[C@@H]2CN(C1)Cc1c([nH]c3ccccc13)[C@@](C(=O)OC)(c1cc3c(cc1OC)N(C)[C@H]1[C@@](O)(C(=O)OC)[C@H](OC(C)=O)[C@]4(CC)[C@@H]5C[C@@H]5CN5CC[C@]31[C@@H]54)C2`, the growth is -25.8% (active).

`O=c1oc2ccc(F)cc2c(=O)n1-c1ccc(I)cc1F`: the growth was 8.05% (active).

In the case of `COc1ccc(C2C3=C(COC3=O)N(CCO)c3cc4c(cc32)CCC4)cc1OC` (stereo not drawn), the growth was -18.6% (active).

Take `O=c1oc2ccc(I)cc2c(=O)n1-c1ccc(Cl)cc1F`: the growth is 8.51% (active).

For `O=C1OC(c2ccccc2)(c2ccccc2)c2ccsc21`, the growth was 100%.

With `O=c1oc2ccc(-c3ccc(F)cc3F)cc2c(=O)n1-c1cccc(C(F)(F)F)c1`, the growth is 7.84% (active).

Turning to `Cn1nc(C(C)(C)C)cc1NC(=O)Cc1ccc(/C=C2\C(=O)Nc3ccccc32)cc1`, the growth was 64.5%.

For `Cc1ccc(Nc2nc(N)c3ccccc3n2)cc1Cl`, the growth was 63.5%.

Take `O=C(c1ccccc1)N(CCc1ccc(Cl)cc1)C(=S)N(C(=O)c1ccccc1)c1ccccc1`: the growth is 104%.

With `O=C(COc1cc(O)c2c(=O)cc(-c3ccccc3)oc2c1)Nc1ccccc1`, the growth is 106%.

`O=C1c2cc(I)ccc2Oc2cc([N+](=O)[O-])ccc2N1c1ccc(Cl)cc1F`: the growth is 100%.

With `Nc1ccc(-c2nn3c(CCC(=O)c4nc5ncccc5[nH]4)nnc3s2)c(O)c1`, the growth was 100%.

Regarding `COc1c(B(O)O)cccc1-c1nc2ccc3[nH]ncc3c2c2c1C1CCC2C1` (stereo not drawn), the growth is 59%.

`Oc1c(CN2CCN(c3ccccc3F)CC2)cc(Br)c2cccnc12`: the growth is -86% (active).

On to `O=C(Nc1ccc(F)cc1F)c1cc(Br)ccc1O`, for which the growth was 0.111% (active).

`O=C(Nc1ccc(N2CCNCC2)cn1)c1[nH]ncc1Nc1ncnc2sccc12`: the growth is 33.2%.

Turning to `O=C1c2ccc3c4c(ccc(c24)C(=O)N1CCCCO)C(=O)N(CCCCO)C3=O`, the growth is 32.9%.

Regarding `CC[C@]1(O)C[C@@H]2CN(CCc3c([nH]c4ccccc34)[C@@](C(=O)OC)(c3cc4c(cc3OC)N(C)[C@H]3[C@@](O)(C(=O)OC)[C@H](OC(=O)CCCBr)[C@]5(CC)C=CCN6CC[C@]43[C@@H]65)C2)C1`, the growth was -1.93% (active).

Take `Nc1ncnc(N)c1NC(=O)c1ccc(OCc2ccccc2)cc1`: the growth was 110%.

Consider `O=c1oc2ccc(Cl)cc2c(=O)n1-c1ccc(F)cc1F`, for which the growth was 6.16% (active).

The subject of the next experiment is HS 578T breast. The experiment is described as above. The settings on record: 10 µM unless noted.
On to `Nc1nc(N)c2c(n1)NC1(C=C(O)c3ccccc31)C1=C(N2)c2ccccc2C1=O` (stereo not drawn), for which the growth was 111%.

Turning to `COc1ccc(CCN2C(=O)/C(=C/c3ccc(C4Oc5ccccc5C5CC(c6cccc(OC)c6)=NN54)cc3)SC2=S)cc1` (stereo not drawn), the growth is 101%.

Take `O=C(Nc1ccc(N2CCNCC2)cc1)c1[nH]ncc1Nc1cc(Oc2ccccc2)ncn1`: the growth is 32.4%.

Take `O=C(CCc1nnc2sc(Cc3ccccc3Cl)nn12)c1nc2ncccc2[nH]1`: the growth is 88.7%.

Take `O=NN(Cc1cccnc1)C(=O)NC1CCCCC1`: the growth is 118%.

Regarding `CN(C)/C=C1\SC(=Nc2ccc(Cl)cc2)NC1=O`, the growth is 95.5%.

Take `CCOC(=O)c1cc2c(n1Cc1ccccc1)-c1oncc1CCC2`: the growth was 76.5%.

With `O=C(c1ccccc1)N(C(=S)NCCc1ccc(Cl)cc1)c1ccccc1`, the growth is 112%.

In the case of `COc1cccc(/C=C/C(=O)c2c(C)nc3ccccc3c2/C=C/c2ccccc2)c1OC`, the growth was 37.5%.

With `CCOC(=O)c1cc2c(n1Cc1cccc(OC)c1)-c1oncc1CCC2`, the growth is 6.59% (active).

As to `COc1ccc(OC)c(NC(=O)/C(C#N)=C/c2ccco2)c1`, the growth is 108%.

As to `CCc1ccc(CNCC(O)c2ccccc2)cc1` (stereo not drawn), the growth was 93.3%.

In the case of `CC/C=C\C[C@H](O)C/C=C1/C(=O)C=C[C@@H]1C/C=C\CCCC(=O)OCCS(=O)(=O)c1ccccc1`, the growth was 36.2%.

As to `O=C1c2cc(Br)ccc2Oc2cc([N+](=O)[O-])ccc2N1c1ccc(I)cc1F`, the growth was 101%.

For the compound `COc1ccc(/C=C/C(=O)c2c(C)nc3ccccc3c2/C=C/c2ccccc2)cc1O`, the growth was 37.5%.

Take `COc1ccc(-c2nc(N3CCN(C(=O)C4CCCCC4)CC3)c3c4c(sc3n2)CCCC4)cc1`: the growth is 12.8%.

For the compound `O=c1oc2ccc(F)cc2c(=O)n1-c1ccc(Cl)cc1F`, the growth was -0.15% (active).

`COc1cc(C(=O)Nc2ccc(-c3nc4ccccc4[nH]3)cc2)cc(OC)c1OC`: the growth is 72.5%.

Regarding `O=c1oc2ccc(Cl)cc2c(=O)n1-c1ccc(I)cc1F`, the growth was -0.395% (active).

As for `CCC1=C[C@@H]2CN(C1)Cc1c([nH]c3ccccc13)[C@@](C(=O)OC)(c1cc3c(cc1OC)N(C)[C@H]1[C@@](O)(C(=O)OC)[C@H](OC(C)=O)[C@]4(CC)[C@@H]5C[C@@H]5CN5CC[C@]31[C@@H]54)C2`, the growth was -5.73% (active).

As for `O=c1oc2ccc(F)cc2c(=O)n1-c1ccc(I)cc1F`, the growth is -4.95% (active).

In the case of `COc1ccc(C2C3=C(COC3=O)N(CCO)c3cc4c(cc32)CCC4)cc1OC` (stereo not drawn), the growth is 21.1%.

As to `O=c1oc2ccc(I)cc2c(=O)n1-c1ccc(Cl)cc1F`, the growth is 5.48% (active).

As for `O=C1OC(c2ccccc2)(c2ccccc2)c2ccsc21`, the growth was 103%.

With `O=c1oc2ccc(-c3ccc(F)cc3F)cc2c(=O)n1-c1cccc(C(F)(F)F)c1`, the growth was 8.28% (active).

Take `Cn1nc(C(C)(C)C)cc1NC(=O)Cc1ccc(/C=C2\C(=O)Nc3ccccc32)cc1`: the growth is 74.7%.

With `Cc1ccc(Nc2nc(N)c3ccccc3n2)cc1Cl`, the growth was 101%.

For `O=C(c1ccccc1)N(CCc1ccc(Cl)cc1)C(=S)N(C(=O)c1ccccc1)c1ccccc1`, the growth was 108%.

Turning to `O=C(COc1cc(O)c2c(=O)cc(-c3ccccc3)oc2c1)Nc1ccccc1`, the growth is 80.3%.

Consider `O=C1c2cc(I)ccc2Oc2cc([N+](=O)[O-])ccc2N1c1ccc(Cl)cc1F`, for which the growth was 88.6%.

For `Nc1ccc(-c2nn3c(CCC(=O)c4nc5ncccc5[nH]4)nnc3s2)c(O)c1`, the growth is 74%.

Consider `COc1c(B(O)O)cccc1-c1nc2ccc3[nH]ncc3c2c2c1C1CCC2C1` (stereo not drawn), for which the growth is 40.8%.

`Oc1c(CN2CCN(c3ccccc3F)CC2)cc(Br)c2cccnc12`: the growth was -10.3% (active).

For the compound `O=C(Nc1ccc(F)cc1F)c1cc(Br)ccc1O`, the growth was 10.2%.

As for `O=C(Nc1ccc(N2CCNCC2)cn1)c1[nH]ncc1Nc1ncnc2sccc12`, the growth is 69.9%.

For `O=C1c2ccc3c4c(ccc(c24)C(=O)N1CCCCO)C(=O)N(CCCCO)C3=O`, the growth is 78.2%.

As for `CC[C@]1(O)C[C@@H]2CN(CCc3c([nH]c4ccccc34)[C@@](C(=O)OC)(c3cc4c(cc3OC)N(C)[C@H]3[C@@](O)(C(=O)OC)[C@H](OC(=O)CCCBr)[C@]5(CC)C=CCN6CC[C@]43[C@@H]65)C2)C1`, the growth is 8.92% (active).

Consider `Nc1ncnc(N)c1NC(=O)c1ccc(OCc2ccccc2)cc1`, for which the growth is 103%.

Turning to `O=c1oc2ccc(Cl)cc2c(=O)n1-c1ccc(F)cc1F`, the growth was 8.54% (active).

The record behind these values is PubChem BioAssay (NCI).
